Experimental data: PubChem BioAssay (NCATS)
Records with an inconclusive call do not appear. Entries that show only a call come without a potency. Activity calls are given as the source filed them. Unless noted, calls follow the shape of the dose curve; as a rule, active = well fitted curve in the direction sought with a large enough effect; inconclusive = small, poorly fitted or top-dose-only effect, or another doubt; inactive = no such curve, though single readings can be large; an effect the other way counts as inactive or inconclusive.

Experiments:
[1] = target: Glutathione peroxidase 1 (Homo sapiens) (UniProt P07203); assay: Primary qHTS Assay for Inhibitors of Recombinant Selenoprotein Glutathione Peroxidase 1 (GPX1) (AID 1845191); conditions: outcome: dose series up to 48.8 µM; also: nearly all actives have a fitted effect of over 65% in size
How it was run: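 GR-coupled assay: compounds preincubated 30 min at room temperature with GPX1, then reaction started with CHP; final 10 nM GPX1, 1 mM GSH, 0.5 mM CHP, 0.5 mM NADPH, 100 nM GR, 0.01% BSA, pH 7.5 Tris buffer. NADPH fluorescence (340/450 nm) read at 0 and 15 min.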

[2] = target: Rap guanine nucleotide exchange factor 3 (Homo sapiens) (UniProt O95398); assay: Confirmatory qHTS for agonist of cAMP-regulated guanine nucleotide exchange factor 3 (EPAC1) (AID 1645881);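 also: EPAC1 catalysed release of BODIPY-GDP from Rap1B seen as fluorescence loss; nearly all actives have a fitted effect of over 75% in size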
[3] = target: Rap guanine nucleotide exchange factor 4 (Homo sapiens) (UniProt Q8WZA2); assay: Confirmatory qHTS for agonist of cAMP-regulated guanine nucleotide exchange factor 4 (EPAC2) (AID 1645884);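 also: nucleotide exchange releases bodipy-GDP from Rap1 and this lowers its fluorescence; nearly all actives have a fitted effect of over 65% in size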
[4] = target: Rap guanine nucleotide exchange factor 4 (Homo sapiens) (UniProt Q8WZA2); assay: Confirmatory qHTS for antagonist of cAMP-regulated guanine nucleotide exchange factor 4 (EPAC2) (AID 1645885); also: nearly all actives have a fitted effect of over 25% in size; also: potency is read from the fitted curve at half-maximal effect
[5] = target: Phospholipid hydroperoxide glutathione peroxidase GPX4 (Homo sapiens) (UniProt P36969); assay: Primary qHTS Assay for Inhibitors of Recombinant Selenoprotein Glutathione Peroxidase 4 (GPX4) (AID 1845192); also: nearly all actives have a fitted effect of over 65% in size; also: potency is read from the fitted curve at half-maximal effect
How it was run: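 GR-coupled assay: recombinant GPX4 preincubated 30 min with compound at room temperature; final 200 nM GPX4, 1 mM GSH, 0.5 mM cumene hydroperoxide, 0.5 mM NADPH, 100 nM GR, 0.01% BSA, pH 7.5 Tris. NADPH fluorescence (340/450 nm) read at 0 and 15 min.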

[6] = target: Nuclear receptor subfamily 1 group I member 3 (Homo sapiens) (UniProt Q14994); assay: Primary qHTS for antagonist of constitutive androstane receptor (CAR) against the NCATS DSHEA and TCM libraries (AID 1794836);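 also: HepG2 cells stably expressing hCAR with CYP2B6 luciferase reporter stimulated by CITCO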
How it was run: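 HepG2-CYP2B6-hCAR cells, attached 5 h, given compounds plus CITCO agonist […], incubated 24 h at 37 C. Luciferase luminescence read, multiplexed with CellTiter-Fluor viability (Ex/Em 405/540 nm).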

[7] = target: Metallo-beta-lactamase type 2 (Klebsiella pneumoniae) (UniProt C7C422); assay: qHTS to identify inhibitors of the New Delhi Metallo-beta-lactamase (NDM): assay validation screen against the NCATS LOPAC Collection (AID 1794843);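 also: nitrocefin turnover by NDM-1 measured as 485 nm absorbance at plateau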
How it was run: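 NDM-1 at 2 nM final in 50 mM HEPES pH 7.0, 1 uM ZnSO4, 0.01% Tween20, preincubated with LOPAC compounds pinned in DMSO; 50 uM nitrocefin (stock) added. Hydrolysis read as absorbance at 485 nm in the plateau phase.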

[8] = NCATS anti-infectives library activity on HEK293 viability as a counter-qHTS vs the C. elegans viability qHTS (AID 1745854);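 also: HEK293 cells exposed to compounds for 24 hr before the viability read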
How it was run: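 Compounds were acoustically plated (several concentrations, 1:5, final up to 41.7 uM), then 1500 HEK293 cells added per well and incubated 24 hr at 37C, 5% CO2. CellTiter-Glo was added and luminescence read after 10 min.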

[9] = target: Catechol O-methyltransferase (Homo sapiens) (UniProt P21964); assay: Confirmatory Screen for Target Class Profiling of Small Molecule Inhibitors of Methyltransferases (AID 1745852; calls by dose curve; also: potency is read from the fitted curve at half-maximal effect); conditions: MTase-Glo luminescence, SAH detection, recombinant enzyme; measured here: COMT max response; stronger effect = lower value
[10] = target: Guanidinoacetate N-methyltransferase (Homo sapiens) (UniProt Q14353); assay: as above; conditions: MTase-Glo luminescence, SAH detection, recombinant enzyme; activity change, negative = inhibition: at 57.3 µM (top of the series)
[11] = target: Nicotinamide N-methyltransferase (Homo sapiens) (UniProt P40261); assay: as above; conditions: MTase-Glo luminescence, SAH detection, recombinant enzyme; measured here: NNMT max response; stronger effect = lower value
[12] = target: Phenylethanolamine N-methyltransferase (Homo sapiens) (UniProt P11086); assay: as above; conditions: MTase-Glo luminescence, SAH detection, recombinant enzyme; measured here: PNMT max response; stronger effect = lower value
[13] = target: Luciferin 4-monooxygenase (Photinus pyralis) (UniProt P08659); assay: Primary firefly luciferase (FLuc) qHTS assay for identification of artifact compounds. (AID 1845220); conditions: outcome: dose series up to 54.1 µM; also: nearly all actives have a fitted effect of over 60% in size
How it was run: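 Enzymatic FLuc inhibition assay: compounds pre-exposed to luciferin/ATP (10 uM each) for 15 min, then purified P. pyralis enzyme at 10 nM added. Read-out: luminescence at 5 min.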

[14] = tested on: Nanoluciferase (engineered Oplophorus gracilirostris luciferase); assay: Primary Nanoluciferase (NLuc) qHTS assay for identification of artifact compounds. (AID 1845222);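 also: NLuc secreted into diluted conditioned medium of S16 cells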
How it was run: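 S16 cell supernatant NLuc, 1:55; cpds qHTS; 15 min RT dark; Nano-Glo substrate 1:100, 5 min; luminescence; Hill fit of % inhibition.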

[15] = target: Rap guanine nucleotide exchange factor 3 (Homo sapiens) (UniProt O95398); assay: Confirmatory qHTS for antagonist of cAMP-regulated guanine nucleotide exchange factor 3 (EPAC1) (AID 1645880); also: nearly all actives have a fitted effect of over 55% in size
How it was run: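 Nucleotide exchange uses 100 nM EPAC1, 250 nM RAP1B-BODIPY-GDP and 50 uM GDP, with compounds in a concentration-titration series. After 5 min at room temperature, fluorescence (480 nm ex/540 nm em) is read every 5 min for 30 min. Data are normalized to control ATA and DMSO.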

[16] = Viability counterscreen for antagonist of constitutive androstane receptor (CAR) against the NCATS DSHEA and TCM libraries (AID 1794837);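 also: compound exposure lasted 24 h before viability reading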
How it was run: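 HepG2-CYP2B6-hCAR cells (2,500/well) were allowed to attach for 5 h, then exposed to compounds with 48 uM CITCO for 24 h at 37C. Viability was read by CellTiter-Fluor fluorescence after 1 h.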

[17] = Viability counterscreen for agonist of constitutive androstane receptor (CAR) against the NCATS DSHEA and TCM libraries (AID 1794838)
How it was run: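 HepG2-CYP2B6-hCAR cells (2,500/well) attached 5 h, then got compounds plus 0.75 uM PK11195 final. After 24 h at 37C, viability read by CellTiter-Fluor fluorescence (Ex/Em 405/540 nm).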

[18] = target: Nuclear receptor subfamily 1 group I member 3 (Homo sapiens) (UniProt Q14994); assay: Primary qHTS for agonist of constitutive androstane receptor (CAR) against the NCATS DSHEA and TCM libraries (AID 1794839);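 also: HepG2 cells expressing human CAR with a CYP2B6 reporter plus PK11195 antagonist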
How it was run: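 HepG2-CYP2B6-hCAR cells (2,500/well) were attached for 5 h, then treated for 24 h at 37 °C with compounds plus 0.75 µM PK11195. Luciferase luminescence (ONE-Glo) was read, with CellTiter-Fluor viability (Ex/Em 405/540 nm).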

[19] = HepG2 viability counterscreen (readout 2: ATP content) against the NCATS DSHEA and TCM libraries (AID 1794840);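 also: HepG2 cells exposed to substances for about 24 h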
How it was run: (§1)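 HepG2 cells (1,000 cells/well) attached ~4 h, then treated ~24 h at 37C with substances. Protease activity read by GF-AFC (25 uM final, 30 min, Ex/Em 380/510 nm); ATP content then by CellTiter-Glo luminescence.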

[20] = HepG2 viability counterscreen (readout 1: protease activity) against the NCATS DSHEA and TCM libraries (AID 1794841);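 also: cells exposed to compounds for about 24 h before the protease read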
How it was run: as §1

Chain of Metallo-beta-lactamase type 2 (Klebsiella pneumoniae) (C7C422 whole entry, looked up): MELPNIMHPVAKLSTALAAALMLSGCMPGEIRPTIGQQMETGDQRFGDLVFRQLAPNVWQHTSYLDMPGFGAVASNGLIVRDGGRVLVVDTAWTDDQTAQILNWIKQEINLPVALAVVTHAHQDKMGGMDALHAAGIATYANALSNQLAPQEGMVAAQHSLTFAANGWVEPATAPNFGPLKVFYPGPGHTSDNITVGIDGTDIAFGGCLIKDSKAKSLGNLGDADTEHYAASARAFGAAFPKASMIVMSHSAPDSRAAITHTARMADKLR
Chain of Glutathione peroxidase 1 (Homo sapiens) (P07203 whole entry, looked up): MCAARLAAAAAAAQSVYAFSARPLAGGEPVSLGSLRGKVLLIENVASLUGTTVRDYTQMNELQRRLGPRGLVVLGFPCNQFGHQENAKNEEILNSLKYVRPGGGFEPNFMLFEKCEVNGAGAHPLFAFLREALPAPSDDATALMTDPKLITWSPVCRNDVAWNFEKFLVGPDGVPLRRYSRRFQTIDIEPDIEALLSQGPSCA
Chain of Nuclear receptor subfamily 1 group I member 3 (Homo sapiens) (Q14994 whole entry, looked up): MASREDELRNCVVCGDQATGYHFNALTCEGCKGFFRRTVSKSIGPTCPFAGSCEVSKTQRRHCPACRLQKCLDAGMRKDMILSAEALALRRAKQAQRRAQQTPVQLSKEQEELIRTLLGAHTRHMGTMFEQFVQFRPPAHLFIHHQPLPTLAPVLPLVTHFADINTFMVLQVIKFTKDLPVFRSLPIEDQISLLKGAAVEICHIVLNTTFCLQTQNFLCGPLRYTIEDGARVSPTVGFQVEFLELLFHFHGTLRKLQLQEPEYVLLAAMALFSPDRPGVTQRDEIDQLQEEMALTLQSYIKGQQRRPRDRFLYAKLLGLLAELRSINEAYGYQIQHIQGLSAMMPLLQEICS
Chain of Rap guanine nucleotide exchange factor 3 (Homo sapiens) (O95398 whole entry, looked up): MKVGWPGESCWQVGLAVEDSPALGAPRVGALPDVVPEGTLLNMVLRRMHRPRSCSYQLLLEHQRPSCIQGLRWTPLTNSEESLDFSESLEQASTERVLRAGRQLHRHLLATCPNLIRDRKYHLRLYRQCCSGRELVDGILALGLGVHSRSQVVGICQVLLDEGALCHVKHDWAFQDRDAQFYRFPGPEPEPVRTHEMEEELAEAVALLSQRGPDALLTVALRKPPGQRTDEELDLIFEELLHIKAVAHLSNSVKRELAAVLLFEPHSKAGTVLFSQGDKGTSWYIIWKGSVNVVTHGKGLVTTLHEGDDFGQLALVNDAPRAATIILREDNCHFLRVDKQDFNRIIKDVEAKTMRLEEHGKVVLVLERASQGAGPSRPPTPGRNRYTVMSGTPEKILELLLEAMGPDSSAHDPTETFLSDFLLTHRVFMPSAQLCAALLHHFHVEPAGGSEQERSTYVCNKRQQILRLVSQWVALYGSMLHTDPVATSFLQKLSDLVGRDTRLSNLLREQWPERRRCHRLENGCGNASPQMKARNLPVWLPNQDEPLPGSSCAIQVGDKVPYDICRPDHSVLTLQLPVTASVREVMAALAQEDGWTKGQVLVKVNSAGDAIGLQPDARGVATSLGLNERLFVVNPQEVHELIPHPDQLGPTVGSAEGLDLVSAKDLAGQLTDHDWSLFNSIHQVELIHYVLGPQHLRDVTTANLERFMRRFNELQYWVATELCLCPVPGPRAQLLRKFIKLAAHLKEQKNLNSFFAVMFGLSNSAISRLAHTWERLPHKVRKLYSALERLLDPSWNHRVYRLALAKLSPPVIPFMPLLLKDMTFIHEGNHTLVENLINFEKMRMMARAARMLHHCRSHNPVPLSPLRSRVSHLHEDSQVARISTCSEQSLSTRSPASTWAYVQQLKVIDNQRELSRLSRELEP
Chain of Phospholipid hydroperoxide glutathione peroxidase GPX4 (Homo sapiens) (P36969 whole entry, looked up): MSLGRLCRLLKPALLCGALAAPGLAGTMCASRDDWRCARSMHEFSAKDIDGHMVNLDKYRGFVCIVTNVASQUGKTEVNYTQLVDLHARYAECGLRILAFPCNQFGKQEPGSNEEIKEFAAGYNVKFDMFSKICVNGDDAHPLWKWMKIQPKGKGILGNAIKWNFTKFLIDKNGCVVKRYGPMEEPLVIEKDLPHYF
Chain of Rap guanine nucleotide exchange factor 4 (Homo sapiens) (Q8WZA2 whole entry, looked up): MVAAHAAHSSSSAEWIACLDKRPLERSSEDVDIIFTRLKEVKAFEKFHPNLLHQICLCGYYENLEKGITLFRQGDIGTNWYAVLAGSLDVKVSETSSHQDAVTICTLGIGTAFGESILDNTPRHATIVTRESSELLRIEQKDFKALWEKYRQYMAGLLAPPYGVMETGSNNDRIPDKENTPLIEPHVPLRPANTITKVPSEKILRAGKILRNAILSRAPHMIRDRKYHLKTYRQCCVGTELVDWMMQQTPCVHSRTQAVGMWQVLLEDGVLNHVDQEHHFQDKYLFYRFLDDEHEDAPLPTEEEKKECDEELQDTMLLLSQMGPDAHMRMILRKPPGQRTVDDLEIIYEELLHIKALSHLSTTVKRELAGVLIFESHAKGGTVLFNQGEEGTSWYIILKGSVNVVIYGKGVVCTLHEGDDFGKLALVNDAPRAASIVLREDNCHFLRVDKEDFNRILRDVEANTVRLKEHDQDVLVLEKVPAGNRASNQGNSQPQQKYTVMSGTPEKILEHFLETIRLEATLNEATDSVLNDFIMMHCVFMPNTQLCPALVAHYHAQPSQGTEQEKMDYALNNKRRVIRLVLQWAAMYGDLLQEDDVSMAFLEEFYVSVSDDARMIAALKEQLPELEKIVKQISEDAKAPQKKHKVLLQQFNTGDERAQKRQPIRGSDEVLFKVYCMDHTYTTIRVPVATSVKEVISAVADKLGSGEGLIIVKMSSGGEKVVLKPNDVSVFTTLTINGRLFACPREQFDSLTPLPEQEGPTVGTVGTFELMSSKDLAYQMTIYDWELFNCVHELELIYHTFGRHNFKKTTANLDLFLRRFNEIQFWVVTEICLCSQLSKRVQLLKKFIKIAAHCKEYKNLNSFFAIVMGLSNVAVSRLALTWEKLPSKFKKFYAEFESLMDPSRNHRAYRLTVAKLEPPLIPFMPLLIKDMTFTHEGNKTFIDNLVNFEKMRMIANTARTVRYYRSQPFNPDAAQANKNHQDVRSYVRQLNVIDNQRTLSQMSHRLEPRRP
Chain of Phenylethanolamine N-methyltransferase (Homo sapiens) (P11086 whole entry, looked up): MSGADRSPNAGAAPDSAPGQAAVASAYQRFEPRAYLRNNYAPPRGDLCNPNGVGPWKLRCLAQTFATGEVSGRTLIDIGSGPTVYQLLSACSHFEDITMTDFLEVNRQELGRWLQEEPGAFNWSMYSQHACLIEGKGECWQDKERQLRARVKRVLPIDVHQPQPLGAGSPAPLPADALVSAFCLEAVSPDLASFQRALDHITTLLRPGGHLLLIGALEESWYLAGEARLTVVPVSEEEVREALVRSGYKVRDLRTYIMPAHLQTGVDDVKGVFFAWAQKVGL
Chain of Catechol O-methyltransferase (Homo sapiens) (P21964 whole entry, looked up): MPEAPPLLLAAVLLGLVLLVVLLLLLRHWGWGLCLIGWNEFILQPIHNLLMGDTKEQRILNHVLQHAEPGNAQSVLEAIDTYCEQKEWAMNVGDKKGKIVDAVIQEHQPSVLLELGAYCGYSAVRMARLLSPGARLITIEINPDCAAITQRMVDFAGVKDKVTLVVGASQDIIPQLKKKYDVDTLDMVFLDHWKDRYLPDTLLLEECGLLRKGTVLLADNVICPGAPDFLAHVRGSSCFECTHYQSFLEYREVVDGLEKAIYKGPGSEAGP
Chain of Nicotinamide N-methyltransferase (Homo sapiens) (P40261 whole entry, looked up): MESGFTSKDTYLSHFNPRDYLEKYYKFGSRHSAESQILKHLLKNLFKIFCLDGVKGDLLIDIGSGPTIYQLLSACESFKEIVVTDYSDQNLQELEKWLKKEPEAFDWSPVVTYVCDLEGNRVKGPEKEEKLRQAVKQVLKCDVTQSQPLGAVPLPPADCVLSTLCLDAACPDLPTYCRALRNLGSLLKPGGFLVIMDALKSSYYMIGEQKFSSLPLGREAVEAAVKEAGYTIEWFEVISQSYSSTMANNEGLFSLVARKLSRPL

C=CC[C@]1(O)CC[C@H]2[C@@H]3CCC4=CC(=O)CCC4=C3C=C[C@@]21C
outcome [1]: inactive

Clc1ccc(CSC(Cn2ccnc2)c2ccc(Cl)cc2Cl)cc1 (centres undefined)
outcome [2]: inactive
outcome [3]: inactive
Potency [4]: 22.1 µM (active)
outcome [1]: inactive
Potency [5]: inactive

Oc1ccc(/C=C/c2cc(O)cc(O)c2)cc1
outcome [6]: inactive

O=C(NC(=O)c1c(F)cccc1F)Nc1cc(Cl)c(OC(F)(F)C(F)C(F)(F)F)cc1Cl (centres undefined)
outcome [1]: inactive
Potency [5]: inactive

COC(=O)C1=CCCN(C)C1
outcome [7]: inactive
outcome [1]: inactive
Potency [5]: inactive

C[C@H](N)[C@H](O)c1ccc(O)c(O)c1
outcome [2]: inactive
Potency [4]: inactive
outcome [1]: inactive
Potency [5]: inactive

C[C@@H]1CC[C@H]2[C@@H](C)C(=O)O[C@@H]3O[C@@]4(C)CC[C@@H]1[C@]32OO4
outcome [8]: inactive
outcome [1]: inactive
Potency [5]: inactive

Nc1nc2ncc(CNc3ccc(C(=O)N[C@@H](CCC(=O)O)C(=O)O)cc3)nc2c(=O)[nH]1
outcome [6]: inactive

C/C=C/c1ccc(OC)cc1
outcome [6]: inactive

Cc1nnc2n1-c1sc(CCc3ccc(CC(C)C)cc3)cc1C(c1ccccc1Cl)=NC2C (centres undefined)
activity [9]: -12.7%
Potency [10]: 48.2 µM (active)
activity [11]: -36.8%
activity [12]: -8.97%
outcome [1]: inactive
Potency [5]: 25.5 µM (active)
outcome [13]: inactive
outcome [14]: inactive

O=C(O)c1nn(Cc2ccc(Cl)cc2Cl)c2ccccc12
outcome [7]: inactive
outcome [1]: inactive
Potency [5]: inactive

Clc1ccc(CO/N=C(\Cn2ccnc2)c2ccc(Cl)cc2Cl)c(Cl)c1
outcome [15]: inactive
outcome [2]: inactive
outcome [3]: inactive
outcome [1]: inactive
Potency [5]: inactive

COc1ccc(CN2CCNCC2)c(OC)c1OC
outcome [1]: inactive
Potency [5]: inactive

OC[C@H]1O[C@@H](OCCc2ccc(O)cc2)[C@H](O)[C@@H](O)[C@H]1O
outcome [6]: inactive

COc1ccc2cc3[n+](cc2c1OC)CCc1cc2c(cc1-3)OCO2
outcome [6]: inactive

C[C@]12CC[C@H](O)CC1=CC[C@@H]1[C@@H]2CC[C@]2(C)C(=O)CC[C@@H]12
outcome [6]: inactive
outcome [16]: inactive
outcome [17]: inactive
outcome [18]: inactive
outcome [19]: inactive
outcome [20]: inactive
outcome [1]: inactive
Potency [5]: inactive
outcome [13]: inactive
outcome [14]: inactive

Cn1c(=O)c2c(ncn2C)n(C)c1=O
outcome [6]: inactive

COP(=S)(OC)Oc1ccc(S(N)(=O)=O)cc1
outcome [1]: inactive

C=CCN1CC[C@]23CCCC[C@H]2[C@H]1Cc1ccc(O)cc13
activity [9]: 0.434%
activity change, negative = inhibition [10]: 3.29%
activity [11]: -15.3%
activity [12]: 2.6%
outcome [1]: inactive
Potency [5]: inactive

CC(C)[N+](C)(CCC(C(N)=O)(c1ccccc1)c1ccccc1)C(C)C
outcome [1]: inactive
Potency [5]: inactive

NC(=O)CN1CCCC1=O
outcome [7]: inactive
outcome [1]: inactive
Potency [5]: inactive

N#Cc1nn(-c2c(Cl)cc(C(F)(F)F)cc2Cl)c(N)c1S(=O)C(F)(F)F (centres undefined)
outcome [1]: inactive
Potency [5]: inactive

CNC(C)Cc1ccccc1OC (centres undefined)
outcome [1]: inactive
Potency [5]: inactive

COc1ccc(C(=O)N2CCCC2=O)cc1
outcome [7]: inactive
outcome [1]: inactive
Potency [5]: inactive

O=C1O[C@H]([C@@H](O)CO)C(O)=C1O
outcome [6]: inactive

CC[C@]1(O)CC[C@H]2[C@@H]3CCC4=CCCC[C@@H]4[C@H]3CC[C@@]21C
outcome [1]: inactive

O=C(O)Cc1ccccc1
outcome [1]: inactive
Potency [5]: inactive

Cc1nnc2n1-c1sc(CCC(=O)N3CCOCC3)cc1C(c1ccccc1Cl)=NC2
outcome [1]: inactive
Potency [5]: inactive

CC(C(O)c1ccccc1)N(C)C/C=C/c1ccccc1 (centres undefined)
outcome [1]: inactive
Potency [5]: inactive

NC(=O)OCCCc1ccccc1
outcome [1]: inactive
Potency [5]: inactive

C#C[C@]1(O)C=C[C@H]2[C@@H]3CCC4=CC(=O)CC[C@@H]4[C@H]3CC[C@@]21CC
outcome [1]: inactive
Potency [5]: inactive

c1ccc2c(c1)Sc1ccccc1N2CC1CN2CCC1CC2 (centres undefined)
outcome [1]: inactive
Potency [5]: inactive

CN1C2CCC(C)(C)C1CC(OC(=O)C(O)(c1cccs1)c1cccs1)C2 (centres undefined)
outcome [1]: inactive
Potency [5]: inactive

CC1=C2[C@H]3OC(=O)[C@@H](C)[C@@H]3CC[C@@]2(C)C=CC1=O
outcome [1]: inactive
Potency [5]: inactive

Clc1ccc(C(OCCN2CCCCC2)c2ccccc2)cc1 (centres undefined)
outcome [1]: inactive
Potency [5]: inactive

O=C1CN2CCOC2(c2ccccc2Cl)c2cc(Cl)ccc2N1 (centres undefined)
outcome [1]: inactive
Potency [5]: inactive

Cc1ccc(N=CN(C)C=Nc2ccc(C)cc2C)c(C)c1
outcome [1]: inactive
Potency [5]: inactive

C[C@@H]1CN(C2CCC(C#N)(c3ccc(F)cc3)CC2)CC[C@]1(C(=O)O)c1ccccc1 (some centres undefined)
outcome [1]: inactive
Potency [5]: inactive

CC(C)(O)C(Cl)(Cl)Cl
outcome [1]: inactive
Potency [5]: inactive
